# The source made the active and inactive calls. Rule for the calls: active = hit-call score of the fitted dose curve at least 0.9, where 1 is the maximum; inactive = score below 0.9.
# Test: ATG_MRE_CIS: Attagene CIS-FACTORIAL HepG2 Assay for human Metal Responsive Element (MRE) (AID 2282954)
# Conditions: HepG2 MRE cis-reporter transcription, Attagene multiplex; actives raise or lower the signal
# Experimental: ATG_CIS is a cell-based, multiplexed-readout assay that uses HepG2, a human liver cell line, with measurements taken at 24 hours after chemical dosing in a 24-well plate.ATG_MRE_CIS is one of 52 assay component(s) measured or calculated from the ATG_CIS assay. It is designed to make measurements of mRNA induction, a form of inducible reporter, as detected with fluorescence intensity signals by Reverse transcription polymerase chain reaction (RT-PCR) and Capillary electrophoresis technology.Data from the assay component ATG_MRE_CIS was analyzed into 1 assay endpoint. This assay endpoint, ATG_MRE_CIS, was analyzed with bidirectional fitting relative to DMSO as the negative control and baseline of activity. Using a type of inducible reporter, measures of mRNA for gain or loss-of-signal activity can be used to understand the reporter gene at the transcription factor-level as they relate to the gene MTF1. Furthermore, this assay endpoint can be referred to as a primary readout, because this assay has produced multiple assay endpoints where this one serves a reporter gene function. To generalize the intended target to other relatable targets, this assay endpoint is annotated to the dna binding intended target family, where the subfamily is zinc finger.
# Human liver HepG2 cells are transiently transfected with multiple reporter transcription units (MRTUs) in 6-well plates using FuGene 6 reagent (Roche; 3 ml FuGene/1 mg DNA). The MRTU constructs are regulated by a cis-regulating element (promoter). […] A major difference between the CIS and TRANS system is that in CIS activities of endogenous TFs are measured, whereas the TRANS assay evaluates changes in activities of exogenous, chimeric NR-Gal4 proteins. […] At the end of 24 hour incubation, total RNA was isolated using TriZol reagent (Invitrogen). The isolated RNA is then reverse-transcribed using oligo(dT) primer and Mo-MLV reverse transcriptase (Invitrogen) with DNAse I (Ambion) treatment for 30 min. The one-tenth of the produced cDNA was amplified by PCR using Taq DNA polymerase (Invitrogen) and two reporter sequence-specific primers. The PCR products were fluorescently labeled by primer extension with 6-arboxyfluorescein (6-FAM) 5'-labeled reporter sequence-specific primer (2 min at 95 C, 20 s at 68 C and 10 min at 72 C) and these products were digested with 5U of HpaI (New England Biolabs) for 2h at 37 C. The fragments were purified using Qiaquick PCR columns (Qiagen), analyzed on an ABI 3130xL genetic analyzer (Applied Biosystems) with peak positions identified by using a set of X-rhodamine (ROX)-labeled MapMarker1000 molecular weight standards (BioVentures). The raw capillary electrophoresis data was processed using Attagraph software (Attagene).
SMILES,outcome,AC50
CC(C)N1C(=O)c2ccccc2C1=O,inactive,
CCC(=O)OC(C)(C)C1CC=C(C)CC1 (stereo not given),inactive,
CC/C=C\CCOC(=O)C(C)C,inactive,
CCCCOCC(C)OCC(C)O (stereo not given),inactive,
CC(=O)OCC=C(C)CCC=C(C)CCC=C(C)C,,100 µM (active)
CCCCCCCCOC(=O)c1ccc(O)cc1,inactive,
CC(C)CCOC(=O)CC(C)C,inactive,
CCCCOC(=O)C(C)OC(=O)CCC (stereo not given),inactive,
O=C(OCc1ccccc1)c1ccccc1O,inactive,
C1=COCCC1,inactive,
CC(=O)OC(C)(C)C1CC=C(C)CC1 (stereo not given),inactive,
N#CCCNCCC#N,inactive,
CCCCCCCCCO,inactive,
C=CCOC(=O)/C=C\C(=O)OCC=C,,39.5 µM (active)
CCCO,inactive,
CCCCCCCOC(C)=O,inactive,
c1ccc(OCCOc2ccccc2)cc1,inactive,
C=C(C)C(=O)OCCOCCOC(=O)C(=C)C,inactive,
CCCCCCCCCCCCCC(=O)OCC,inactive,
Nc1ccc(N)c([N+](=O)[O-])c1,inactive,

SMILES,outcome,AC50
S=c1[nH][nH]c(=S)s1,inactive,
CC/C=C\C#N,inactive,
O=c1cc(-c2ccc(O)cc2)oc2cc(O)cc(O)c12,,41.1 µM (active)
[Cu+],,1.09 µM (active)
CN(C)CCC=C1c2ccccc2CCc2ccccc21,,43.2 µM (active)
NCCN1CCNCC1,inactive,
CCCCCCCCOS(=O)(=O)O,inactive,
OCCCO,inactive,
CCC(C)(C)c1cc(O)c(C(C)(C)CC)cc1O,,16.2 µM (active)
C=CCOCC(O)CO (stereo not given),inactive,
CC1(C)CC(N)CC(C)(CN)C1 (stereo not given),inactive,
CCOC(=O)C(=O)OCC,inactive,
CCNC(=S)NCC,inactive,
CC1=CC(O)CC(C)(C)C1 (stereo not given),inactive,
CN(C)C,inactive,
CCCCCCOc1ccc(O)cc1,,47.7 µM (active)
CC/C=C\CCOC(C)OCC (stereo not given),inactive,
O=C(O)c1ccccc1O,inactive,
CCCCCCCC1CCCC1=O (stereo not given),inactive,
CCCCCC1CCC(=O)O1 (stereo not given),inactive,

# Reference: PubChem BioAssay (EPA / NIEHS)
